The source of these data is PubChem BioAssay (NCATS).

In assay [1] the target is Cytochrome P450 2C9 (Homo sapiens) (UniProt P11712). Nature of the assay: qHTS Assay for Inhibitors and Substrates of Cytochrome P450 2C9 (AID 883). Also: nearly all actives have a fitted effect of over 60% in size. Also: potency is read from the fitted curve at half-maximal effect. In outline:
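10nM CYP2C9 + 100uM Luciferin-H (=KM), 25mM KPO4; cpd 10 min 37C; NADPH regen, 60 min 37C; stop/detect with P450 Glo-Buffer 20 min; luminescence. Norm. to 57uM sulphaphenazole as full inhibition.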
In general terms: qHTS replaces the single test concentration by a dilution series.

The target of assay [2] is Cytochrome P450 2D6 (Homo sapiens) (UniProt P10635). As to the kind of experiment: qHTS Assay for Inhibitors and Substrates of Cytochrome P450 2D6 (AID 891). Also: nearly all actives have a fitted effect of over 60% in size. Also: potency is read from the fitted curve at half-maximal effect. In outline:
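Human CYP2D6 (5 nM) with 30 uM Luciferin-ME EGE (at Km) in 100 mM KPO4, compound preincubated 10 min, then NADPH regeneration system for 60 min at room temperature. Luciferin read by luminescence; normalized to 1.43 uM quinidine.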

Assay [3] addresses Cytochrome P450 3A4 (Homo sapiens) (UniProt P08684). As to the kind of experiment: qHTS Assay for Activators of Cytochrome P450 3A4 (AID 885). Also: nearly all actives have a fitted effect of over 65% in size. The procedure, abridged:
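Steps: enzyme/substrate mix dispensed; compound added, 10 min RT; NADPH regeneration solution added, 60 min RT; luciferin detection buffer stops reaction; 20 min later luminescence measured.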

For assay [4], the target named is Cytochrome P450 2C19 (Homo sapiens) (UniProt P33261). Nature of the assay: qHTS Assay for Inhibitors and Substrates of Cytochrome P450 2C19 (AID 899). Also: nearly all actives have a fitted effect of over 60% in size. Also: potency is read from the fitted curve at half-maximal effect. The procedure, abridged: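 Luminescent read-out of luciferin formed from Luciferin-H EGE (10uM, equal to KM). Enzyme 5nM in 50mM KPO4; compound added, 10 min at 37C, then NADPH regenerating system for 60 min at 37C. Full inhibition defined by 57uM ketoconazole.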

Assay [5] in a line: qHTS Assay for Identification of Small Molecule Agonists for Hypoxia Response Element Signaling Pathway (AID 914; active = well fitted activation curve with a large enough effect in the signal ratio, with a control signal flat, not every such curve was filed as active; the % refers to the signal ratio; also: % of control where 0% means no effect). The note with it: ME-180 (cervical carcinoma) HRE-bla reporter, beta-lactamase ratio, CoCl2, 17 h; active compounds read high. The procedure, abridged:
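Positive modulation of EC50 CoCl2-induced hypoxia response element signaling is measured in ME-180 cells with a beta-lactamase reporter. Compounds are titrated, incubation runs 17 hours, and %Activity derives from the blue/green ratio.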

The target of assay [6] is Cytochrome P450 3A4 (Homo sapiens) (UniProt P08684). As to the kind of experiment: qHTS Assay for Inhibitors and Substrates of Cytochrome P450 3A4 (AID 884). Also: series mostly up to about 57 µM; % is scaled to controls: 0 for no effect and ±100 for the full control effect; nearly all actives have a fitted effect of over 50% in size. The procedure, abridged:
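20 nM human CYP3A4 with 25 uM Luciferin-PPXE (at KM) in 200 mM KPO4, preincubated 10 min with compound; NADPH regeneration started a 60 min RT reaction. Luciferin detected by luminescence, normalized to 57 uM ketoconazole as full inhibition.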

Values joined by “and” are separate entries in the source; they are usually repeats but may differ in a detail not shown here. Equal values may be shown once. Unmarked numbers belong to inactive results. Inconclusive results are not listed. Active and inactive are the calls of the source. Unless noted, calls follow the shape of the dose curve; as a rule, active = well fitted curve in the direction sought with a large enough effect; inconclusive = small, poorly fitted or top-dose-only effect, or another doubt; inactive = no such curve, though single readings can be large; an effect the other way counts as inactive or inconclusive.

Cytochrome P450 2D6 (Homo sapiens), sequence (P10635 whole entry, looked up): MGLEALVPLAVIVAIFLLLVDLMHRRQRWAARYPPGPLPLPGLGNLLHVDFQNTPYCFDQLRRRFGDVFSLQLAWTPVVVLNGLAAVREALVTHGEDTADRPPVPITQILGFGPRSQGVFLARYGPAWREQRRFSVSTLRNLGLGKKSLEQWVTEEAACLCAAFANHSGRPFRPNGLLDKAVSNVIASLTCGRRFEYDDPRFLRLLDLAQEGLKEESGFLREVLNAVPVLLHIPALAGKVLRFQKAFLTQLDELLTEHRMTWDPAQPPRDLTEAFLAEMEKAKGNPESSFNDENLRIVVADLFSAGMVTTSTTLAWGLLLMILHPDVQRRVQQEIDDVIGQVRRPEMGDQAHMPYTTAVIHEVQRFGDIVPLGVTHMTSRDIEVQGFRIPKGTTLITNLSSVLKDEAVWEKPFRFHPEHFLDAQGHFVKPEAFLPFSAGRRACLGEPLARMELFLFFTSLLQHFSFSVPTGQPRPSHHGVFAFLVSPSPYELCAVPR
Cytochrome P450 3A4 (Homo sapiens), sequence (P08684 whole entry, looked up): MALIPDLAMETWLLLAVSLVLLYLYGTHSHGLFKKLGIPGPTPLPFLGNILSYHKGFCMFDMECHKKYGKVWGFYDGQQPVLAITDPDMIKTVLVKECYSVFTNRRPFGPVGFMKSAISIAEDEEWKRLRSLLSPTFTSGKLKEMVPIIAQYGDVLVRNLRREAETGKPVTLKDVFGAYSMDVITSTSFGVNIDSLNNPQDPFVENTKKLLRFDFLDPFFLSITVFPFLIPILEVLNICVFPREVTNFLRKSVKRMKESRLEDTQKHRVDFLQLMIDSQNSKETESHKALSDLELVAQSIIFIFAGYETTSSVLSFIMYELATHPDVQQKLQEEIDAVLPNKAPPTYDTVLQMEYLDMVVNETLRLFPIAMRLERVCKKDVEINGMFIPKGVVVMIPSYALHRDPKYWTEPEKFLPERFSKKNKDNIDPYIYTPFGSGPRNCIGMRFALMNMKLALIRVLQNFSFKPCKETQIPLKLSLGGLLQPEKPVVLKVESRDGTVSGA
Cytochrome P450 2C9 (Homo sapiens), sequence (P11712 whole entry, looked up): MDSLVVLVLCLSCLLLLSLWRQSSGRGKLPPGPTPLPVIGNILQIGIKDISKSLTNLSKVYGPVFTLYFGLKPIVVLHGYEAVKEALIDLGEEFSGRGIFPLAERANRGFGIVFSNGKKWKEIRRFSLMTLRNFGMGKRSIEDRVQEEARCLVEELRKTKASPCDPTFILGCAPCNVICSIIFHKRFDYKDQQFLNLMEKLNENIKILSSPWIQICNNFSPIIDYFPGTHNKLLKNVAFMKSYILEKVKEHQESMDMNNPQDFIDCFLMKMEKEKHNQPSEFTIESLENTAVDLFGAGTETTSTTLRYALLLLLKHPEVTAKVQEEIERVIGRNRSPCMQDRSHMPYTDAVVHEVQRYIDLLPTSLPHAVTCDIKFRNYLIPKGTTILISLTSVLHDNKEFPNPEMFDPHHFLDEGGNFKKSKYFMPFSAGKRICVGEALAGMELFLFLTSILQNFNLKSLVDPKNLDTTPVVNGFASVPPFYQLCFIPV
Cytochrome P450 2C19 (Homo sapiens), sequence (P33261 whole entry, looked up): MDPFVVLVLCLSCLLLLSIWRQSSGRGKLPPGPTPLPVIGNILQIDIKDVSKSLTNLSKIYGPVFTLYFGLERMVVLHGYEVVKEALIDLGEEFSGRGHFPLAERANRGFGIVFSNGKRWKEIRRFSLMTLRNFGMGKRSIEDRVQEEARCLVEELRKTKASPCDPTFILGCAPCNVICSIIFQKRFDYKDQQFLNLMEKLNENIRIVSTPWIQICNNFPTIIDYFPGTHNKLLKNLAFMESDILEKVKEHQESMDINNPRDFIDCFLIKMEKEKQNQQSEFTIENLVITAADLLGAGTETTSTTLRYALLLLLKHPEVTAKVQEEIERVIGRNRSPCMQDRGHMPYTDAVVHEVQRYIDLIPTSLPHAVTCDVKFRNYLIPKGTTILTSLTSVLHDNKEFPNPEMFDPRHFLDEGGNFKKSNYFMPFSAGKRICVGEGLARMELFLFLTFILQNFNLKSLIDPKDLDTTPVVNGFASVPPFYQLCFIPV

With `COC(=O)NC(c1ccccc1)C(C#N)C(=O)OC` (centres undefined), the Potency entry in assay [1] and in assay [2] was “inactive” each time.
With `COC(=O)C1=C(C)N(Cc2ccccc2)[C@]23O[C@](C(=O)OC)(C(=O)N2C1c1ccccc1)C1C(=O)N(C)C(=O)C13` (some centres undefined), the Potency result in assay [1], in assay [2] and in assay [4] was “inactive” throughout. The activity change, positive = activation in assay [3] was -51.8% [at 11.4 µM] and -36.4% [at 11.4 µM].
Consider `O=C1OC(C2=CCCCC2)=NC12CC2`, for which the Potency entry in assay [1], in assay [2] and in assay [4] was “inactive” each time. Moreover, the activity change, positive = activation in assay [3] was -40.2% [at 11.4 µM].
On to `CC(C)CCN1CCc2nc(-c3ccccc3)c3c(c2C1)COC(C)C3` (centres undefined), for which the Potency result in assay [1], in assay [2] and in assay [4] was “inactive” throughout. The activity change, positive = activation in assay [3] was -56% [at 11.4 µM].
Turning to `O=C1CCC[C@@H](C(C(=O)OCc2ccccc2)C(=O)OCc2ccccc2)C1`, the Potency in assay [1] is 3.16 µM (active). For the same compound, the activity change, positive = activation in assay [3] is -39.2% [at 11.4 µM]. In assay [5], the activation is -22.4%.
For the compound `OCC1OC(c2ccc3c(c2)OCO3)C=CC1Oc1ccc(C2CCCC2)cc1` (centres undefined), the Potency result in assay [1] and in assay [4] was “inactive” each time. Further, in assay [3], the activity change, positive = activation is -50.7% [at 11.4 µM].
On to `CC(=O)OCC1OC(C#CCCc2ccccc2)C=CC1OC(C)=O` (centres undefined), for which the Potency entry in assay [1], in assay [2] and in assay [4] was “inactive” each time. The activity change, positive = activation in assay [3] is -61.8% [at 11.4 µM].
For the compound `CC(=O)c1ccc(C2C=CC(O)C(CO)O2)cc1` (centres undefined), the Potency result in assay [1], in assay [2] and in assay [4] was “inactive” each time.
`C=CCOCC/C=C1/c2ccccc2C(OC)C1C` (centres undefined): the Potency entry in assay [1] is “inactive”. The activity change, positive = activation in assay [3] was -43.5% [at 11.4 µM]. The Potency in assay [4] is 3.98 µM (active).
Consider `COc1ccc(-c2nc3c(c4c2CC(C)OC4)CN(CCC(C)C)CC3)cc1` (centres undefined), for which the Potency entry in assay [1], in assay [2] and in assay [4] was “inactive” throughout. Further, the activity change, positive = activation in assay [3] is -50.4% [at 11.4 µM].
Regarding `O=C1CCCC=C1[C@H](CCc1ccccc1)OC(=O)c1ccc(Br)cc1`, the Potency in assay [1] was 3.16 µM (active); in assay [4] it was 1.58 µM (active). The activity change, positive = activation in assay [3] was -49.6% [at 11.4 µM].
On to `COC(=O)C/C=C/C(C)C(OCc1cccc(-c2ccccc2)c1)C1CCCCC1` (centres undefined), for which the Potency entry in assay [1], in assay [2] and in assay [4] was “inactive” in each case. For the same compound, the activity change, positive = activation in assay [3] is -35.3% [at 11.4 µM].
For `CCCCc1nc2c(c3c1CC(C)OC3)CN(CCOc1ccccc1)CC2` (centres undefined), the Potency result in assay [1] and in assay [4] was “inactive” each time. In addition, the activity change, positive = activation in assay [3] was -59.6% [at 11.4 µM].
With `COC(=O)NC(c1ccccc1)C(C(=O)OC)C(=O)OC` (centres undefined), the Potency result in assay [1] is “inactive”. The Potency in assay [2] is 0.0079 µM (active).
Consider `COC(=O)NC(c1cccc(C)c1)C(C(C)=O)C(=O)OC` (centres undefined), for which the Potency result in assay [1], in assay [2] and in assay [4] was “inactive” throughout. Also, the activity change, positive = activation in assay [3] was -34.6% [at 11.4 µM].
Consider `CC1Cc2c(-c3ccccc3)nc3c(c2CO1)CN(CCOc1ccccc1)CC3` (centres undefined), for which the Potency entry in assay [1] and in assay [4] was “inactive” each time. In assay [3], the activity change, positive = activation is -39% [at 11.4 µM].
As to `CCCCCCC#CC1C=CC(Oc2ccc(C=O)cc2)C(CO)O1` (centres undefined), the Potency entry in assay [1] and in assay [2] was “inactive” in each case. Besides, the activity change, positive = activation in assay [3] was -35.2% [at 11.4 µM]. Besides, the Potency in assay [4] was 3.98 µM (active).
Consider `COc1cccc([C@@H]2Oc3ccc(Br)cc3C(=O)[C@H]2O)c1`, for which the Potency is 2.51 µM (active) in assay [1], 3.16 µM (active) in assay [2] and 3.16 µM (active) in assay [4]. Further, the activity change, positive = activation in assay [3] was -74.4% [at 11.4 µM].
`COC(=O)C(C(=O)OC)C1O[C@@]23COCCC2(C)C3c2ccccc21` (some centres undefined): the Potency result in assay [1], in assay [2] and in assay [4] was “inactive” throughout. Moreover, the activity change, positive = activation in assay [3] was -34.9% [at 11.4 µM].
For `COC(=O)[C@@H]1CC[C@H](C)[C@@H](c2ccc(C)cc2)N1C(=O)c1ccc(/C=N\OC[C@@H](O)[C@H]2O[C@H]3OC(C)(C)O[C@H]3[C@@H]2O)cc1`, the figures for the Potency in assay [1] and in assay [4] were 2.51 µM (active) and 0.631 µM (active), respectively. Besides, in assay [3], the activity change, positive = activation is -58.3% [at 11.4 µM].
For the compound `COC(=O)C1=C(C)N(Cc2ccccc2)C2=C3C(=O)N(c4ccccc4)C(=O)C3[C@@](O)(C(=O)OC)C(=O)N2C1c1ccccc1` (some centres undefined), the Potency result in assay [1], in assay [2] and in assay [4] was “inactive” throughout. Further, in assay [3], the activity change, positive = activation is -39.6% [at 11.4 µM] and -38.9% [at 11.4 µM].
`CCN1C(C)=C(C(=O)OC)C(c2ccccc2)N2C(=O)[C@@]3(C(=O)OC)O[C@@]12C1C(=O)CCCC13` (some centres undefined): the Potency entry in assay [1], in assay [2] and in assay [4] was “inactive” in each case. In addition, in assay [3], the activity change, positive = activation was -36.9% [at 11.4 µM].
As to `COC(=O)C1=C(C)N(Cc2ccccc2)[C@]23O[C@](C(=O)OC)(C(=O)N2C1c1ccccc1)C(C(=O)OC)=C3C(=O)OC` (some centres undefined), the Potency entry in assay [1] and in assay [2] was “inactive” in each case. Moreover, in assay [3], the activity change, positive = activation is -58% [at 11.4 µM]. Also, the Potency in assay [4] was 1.58 µM (active).
Consider `CCOC(=O)OCC1OC(C#Cc2ccc(C)cc2C)C=CC1OC(=O)OCC` (centres undefined), for which the Potency entry in assay [1], in assay [2] and in assay [4] was “inactive” each time.
Turning to `CN(C)/C=N/c1cc(=O)[nH]c(=O)n1Cc1ccccc1`, the Potency result in assay [6] is “inactive”.
